Data published in the supplement of paper PMC10849652.
About 7,900 targets were measured; listed, in parts, are those with a hit and a random draw of the rest. About 0.6% of all pairs of compound and target were hits. Values without a mark were called inactive.

Tests used:
Assay in all cases: log2 fold change, soluble protein after heating vs DMSO (PISA); higher = thermal stabilisation; K562 cells, 10 uM, 30 min; active = over 0.2 and 3.5 SD of the protein, either way, in both replicates (recomputed)
[1] = compound: CC[C@@H]1C(=O)N(C)c2cnc(Nc3ccc(C(=O)NC4CCN(C)CC4)cc3OC)nc2N1C1CCCC1
Procedure, shortened: (§1)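 Values are thermal stability changes relative to control samples and are taken from duplicates. They are stated as log2 fold changes. Before quantification by TMTpro 16plex LC-MS/MS with equalised channel sums, K562 cells at 2×10^6 cells/mL were treated with 10 μM compound for 30 min, heated in aliquots for 3 min across 48°C-58°C, pooled, extracted in PBS with 0.5% NP-40 at 4°C, and centrifuged at 21,000xg for 90 min to give the soluble supernatant.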

volasertib = compound: CC[C@@H]1C(=O)N(C)c2cnc(Nc3ccc(C(=O)N[C@H]4CC[C@H](N5CCN(CC6CC6)CC5)CC4)cc3OC)nc2N1C(C)C [volasertib]
Procedure, shortened: as §1

[2] = compound: CC[C@H](C)N1C=C(C2=C(C=C(C=C21)C3=CN=C(C=C3)N4CCNCC4)C(=O)NCC5=C(C=C(NC5=O)C)C)C
Procedure, shortened: as §1

epoxomicin = compound: CC[C@H](C)[C@@H](C(=O)N[C@@H]([C@@H](C)O)C(=O)N[C@@H](CC(C)C)C(=O)[C@]1(CO1)C)NC(=O)[C@H]([C@@H](C)CC)N(C)C(=O)C [epoxomicin]
Procedure, shortened: as §1

[3] = compound: CCn1c(C(=O)N(C2CC2)C2CC2)cc2c3c(ncn3C)c(Nc3cc(C)n(C)n3)nc21
Procedure, shortened: as §1

[4] = compound: CCn1cc(-c2ccnc3[nH]c(-c4cccc(CN(C)C)c4)cc23)c(-c2ccc(NC(=O)N(C)C)cc2)n1
Procedure, shortened: as §1

[5] = compound: CN(C)CC(=O)Nc1ccc2[nH]c(=O)c3ccccc3c2c1
Procedure, shortened: as §1

rosiglitazone = compound: CN(CCOC1=CC=C(C=C1)C[C@H]2C(=O)NC(=O)S2)C3=CC=CC=N3 (racemic) [rosiglitazone]
Procedure, shortened: as §1

[6] = compound: CN1C2=C(C3=C1C(=O)N(N=C3)CC4=CC(=CC=C4)N)SC(=C2)S(=O)C
Procedure, shortened: as §1

[7] = compound: CN1CCC(CNc2ccc3ncc(-c4cccc(OC(F)(F)F)c4)n3n2)CC1
Procedure, shortened: as §1

saracatinib = compound: CN1CCN(CCOc2cc(OC3CCOCC3)c3c(Nc4c(Cl)ccc5c4OCO5)ncnc3c2)CC1 [saracatinib]
Procedure, shortened: as §1

sotrastaurin = compound: CN1CCN(c2nc(C3=C(c4c[nH]c5ccccc45)C(=O)NC3=O)c3ccccc3n2)CC1 [sotrastaurin]
Procedure, shortened: as §1

alvocidib = compound: CN1CC[C@H](c2c(O)cc(O)c3c(=O)cc(-c4ccccc4Cl)oc23)[C@H](O)C1 [alvocidib]
Procedure, shortened: as §1

Tubastatin A = compound: CN1CCc2c(c3ccccc3n2Cc2ccc(C(=O)NO)cc2)C1 [Tubastatin A]
Procedure, shortened: as §1

[8] = compound: CNC(=O)C1=CC=CC=C1NC2=NC(=NC=C2Cl)NC3=C(C=C(C=C3)N4CCOCC4)OC
Procedure, shortened: as §1

defactinib = compound: CNC(=O)c1ccc(Nc2ncc(C(F)(F)F)c(NCc3nccnc3N(C)S(C)(=O)=O)n2)cc1 [defactinib]
Procedure, shortened: as §1

rucaparib = compound: CNCc1ccc(-c2[nH]c3cc(F)cc4c3c2CCNC4=O)cc1 [rucaparib]
Procedure, shortened: as §1

[9] = compound: CNc1nc(-c2ccc3c(N)n[nH]c3c2)cc(N2C[C@@H](C(=O)NC3CCCCC3)CC[C@H]2C)n1
Procedure, shortened: as §1

encorafenib = compound: COC(=O)N[C@@H](C)CNc1nccc(-c2cn(C(C)C)nc2-c2cc(Cl)cc(NS(C)(=O)=O)c2F)n1 [encorafenib]
Procedure, shortened: as §1

[10] = compound: COC(=O)[C@H](CCSC)NC(=O)C1=C(C=C(C=C1)NC[C@H](CS)N)C2=CC=CC=C2
Procedure, shortened: as §1

UniProt Q9BPX3, sequence (Q9BPX3 whole entry, looked up): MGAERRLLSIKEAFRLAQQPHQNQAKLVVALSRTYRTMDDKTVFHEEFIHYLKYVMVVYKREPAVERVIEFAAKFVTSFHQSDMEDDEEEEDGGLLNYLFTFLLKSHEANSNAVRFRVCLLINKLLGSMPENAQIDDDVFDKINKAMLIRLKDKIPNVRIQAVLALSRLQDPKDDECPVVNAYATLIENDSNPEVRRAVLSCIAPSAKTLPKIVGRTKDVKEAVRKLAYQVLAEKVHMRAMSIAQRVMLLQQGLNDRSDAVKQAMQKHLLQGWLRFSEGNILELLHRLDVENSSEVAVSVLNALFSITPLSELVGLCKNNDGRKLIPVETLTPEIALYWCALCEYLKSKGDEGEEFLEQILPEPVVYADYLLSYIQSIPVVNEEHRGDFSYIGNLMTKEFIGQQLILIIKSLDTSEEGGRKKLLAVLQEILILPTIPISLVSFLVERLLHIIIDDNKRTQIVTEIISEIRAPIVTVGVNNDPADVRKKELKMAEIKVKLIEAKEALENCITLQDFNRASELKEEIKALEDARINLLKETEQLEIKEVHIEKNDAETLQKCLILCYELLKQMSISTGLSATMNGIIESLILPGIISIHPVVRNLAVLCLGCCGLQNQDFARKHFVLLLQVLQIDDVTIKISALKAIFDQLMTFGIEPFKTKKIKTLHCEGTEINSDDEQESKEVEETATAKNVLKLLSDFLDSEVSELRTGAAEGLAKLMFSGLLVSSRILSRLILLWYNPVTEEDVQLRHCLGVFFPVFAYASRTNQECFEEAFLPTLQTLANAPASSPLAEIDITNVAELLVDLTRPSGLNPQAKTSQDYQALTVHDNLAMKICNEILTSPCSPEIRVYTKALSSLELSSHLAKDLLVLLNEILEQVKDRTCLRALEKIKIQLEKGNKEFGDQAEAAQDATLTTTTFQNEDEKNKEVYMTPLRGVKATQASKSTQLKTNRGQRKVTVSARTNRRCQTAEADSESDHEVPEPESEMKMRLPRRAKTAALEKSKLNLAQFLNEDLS
UniProt Q96IV0, sequence (Q96IV0 whole entry, looked up): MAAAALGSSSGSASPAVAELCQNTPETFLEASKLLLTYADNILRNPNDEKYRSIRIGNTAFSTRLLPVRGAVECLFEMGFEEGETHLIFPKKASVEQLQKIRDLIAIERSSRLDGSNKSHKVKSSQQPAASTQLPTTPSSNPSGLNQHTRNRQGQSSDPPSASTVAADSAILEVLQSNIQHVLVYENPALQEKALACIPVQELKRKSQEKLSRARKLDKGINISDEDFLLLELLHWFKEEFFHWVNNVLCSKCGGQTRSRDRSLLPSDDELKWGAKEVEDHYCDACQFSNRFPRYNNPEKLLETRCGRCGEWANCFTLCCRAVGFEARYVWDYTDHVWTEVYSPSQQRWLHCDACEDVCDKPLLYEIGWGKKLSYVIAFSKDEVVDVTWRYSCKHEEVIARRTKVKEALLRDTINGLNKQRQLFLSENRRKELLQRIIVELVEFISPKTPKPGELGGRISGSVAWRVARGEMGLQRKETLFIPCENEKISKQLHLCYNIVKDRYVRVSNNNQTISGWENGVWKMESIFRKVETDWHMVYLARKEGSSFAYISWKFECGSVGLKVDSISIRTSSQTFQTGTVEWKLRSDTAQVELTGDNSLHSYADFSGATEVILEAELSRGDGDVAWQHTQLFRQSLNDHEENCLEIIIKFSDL
UniProt P40261, sequence (P40261 whole entry, looked up): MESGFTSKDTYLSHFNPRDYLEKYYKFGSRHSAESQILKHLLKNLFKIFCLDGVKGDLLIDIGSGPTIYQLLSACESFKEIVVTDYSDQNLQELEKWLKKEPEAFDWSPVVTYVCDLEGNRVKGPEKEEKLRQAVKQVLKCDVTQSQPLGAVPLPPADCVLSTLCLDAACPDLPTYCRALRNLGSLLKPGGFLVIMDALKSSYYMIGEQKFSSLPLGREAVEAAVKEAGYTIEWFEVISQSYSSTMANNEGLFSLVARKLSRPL
UniProt Q13469, sequence (Q13469 whole entry, looked up): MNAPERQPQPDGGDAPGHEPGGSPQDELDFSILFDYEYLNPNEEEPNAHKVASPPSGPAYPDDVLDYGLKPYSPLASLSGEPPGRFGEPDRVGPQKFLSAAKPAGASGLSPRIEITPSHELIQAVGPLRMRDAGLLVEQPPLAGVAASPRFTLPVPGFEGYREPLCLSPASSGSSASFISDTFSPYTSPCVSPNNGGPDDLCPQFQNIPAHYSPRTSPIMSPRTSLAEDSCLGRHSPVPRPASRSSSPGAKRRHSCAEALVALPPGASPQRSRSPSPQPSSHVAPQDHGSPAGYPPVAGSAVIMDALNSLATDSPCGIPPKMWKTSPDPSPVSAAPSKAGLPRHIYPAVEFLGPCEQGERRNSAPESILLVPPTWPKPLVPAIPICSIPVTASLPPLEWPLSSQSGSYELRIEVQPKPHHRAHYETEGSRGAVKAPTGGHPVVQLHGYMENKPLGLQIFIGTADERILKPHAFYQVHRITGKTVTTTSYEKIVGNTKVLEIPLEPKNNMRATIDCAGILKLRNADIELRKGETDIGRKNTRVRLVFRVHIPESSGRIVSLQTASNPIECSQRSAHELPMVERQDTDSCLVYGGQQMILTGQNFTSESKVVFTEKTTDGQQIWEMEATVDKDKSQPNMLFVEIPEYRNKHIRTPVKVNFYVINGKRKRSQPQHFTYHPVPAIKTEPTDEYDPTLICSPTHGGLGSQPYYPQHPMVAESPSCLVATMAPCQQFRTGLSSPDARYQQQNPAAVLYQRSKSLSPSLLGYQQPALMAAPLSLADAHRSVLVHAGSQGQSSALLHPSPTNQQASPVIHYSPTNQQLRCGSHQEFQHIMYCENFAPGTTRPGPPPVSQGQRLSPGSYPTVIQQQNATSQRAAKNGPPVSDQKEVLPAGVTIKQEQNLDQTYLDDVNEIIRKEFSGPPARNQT
UniProt Q9BUB5, sequence (Q9BUB5 whole entry, looked up): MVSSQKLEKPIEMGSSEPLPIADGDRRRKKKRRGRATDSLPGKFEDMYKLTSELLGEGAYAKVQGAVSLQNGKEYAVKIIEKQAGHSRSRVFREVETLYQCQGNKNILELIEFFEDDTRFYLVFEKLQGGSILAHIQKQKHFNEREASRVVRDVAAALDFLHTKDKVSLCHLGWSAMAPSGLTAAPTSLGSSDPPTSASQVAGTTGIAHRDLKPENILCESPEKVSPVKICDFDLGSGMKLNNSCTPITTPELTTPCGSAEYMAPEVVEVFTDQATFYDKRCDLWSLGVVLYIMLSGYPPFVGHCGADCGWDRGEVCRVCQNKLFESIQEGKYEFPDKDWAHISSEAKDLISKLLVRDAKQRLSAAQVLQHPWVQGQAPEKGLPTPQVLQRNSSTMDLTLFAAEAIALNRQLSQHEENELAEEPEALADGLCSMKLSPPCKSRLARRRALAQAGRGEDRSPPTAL
UniProt Q9H3P2, sequence (Q9H3P2 whole entry, looked up): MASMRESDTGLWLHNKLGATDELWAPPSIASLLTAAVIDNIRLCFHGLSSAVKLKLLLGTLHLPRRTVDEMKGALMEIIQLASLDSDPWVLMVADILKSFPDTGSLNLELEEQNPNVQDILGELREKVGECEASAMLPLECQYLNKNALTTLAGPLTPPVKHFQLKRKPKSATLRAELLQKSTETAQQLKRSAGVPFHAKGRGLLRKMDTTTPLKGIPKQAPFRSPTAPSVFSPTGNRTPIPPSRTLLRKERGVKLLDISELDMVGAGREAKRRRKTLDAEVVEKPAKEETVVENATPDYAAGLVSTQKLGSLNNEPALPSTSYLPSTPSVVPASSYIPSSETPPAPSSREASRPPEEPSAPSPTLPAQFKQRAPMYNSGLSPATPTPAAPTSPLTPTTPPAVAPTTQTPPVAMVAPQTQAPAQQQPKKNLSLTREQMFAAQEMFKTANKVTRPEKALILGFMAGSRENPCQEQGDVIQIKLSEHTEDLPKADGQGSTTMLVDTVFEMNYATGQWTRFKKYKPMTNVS

Target	log2 fold change [1]	log2 fold change (volasertib)	log2 fold change [2]	log2 fold change (epoxomicin)	log2 fold change [3]	log2 fold change [4]	log2 fold change [5]	log2 fold change (rosiglitazone)	log2 fold change [6]	log2 fold change [7]	log2 fold change (saracatinib)	log2 fold change (sotrastaurin)	log2 fold change (alvocidib)	log2 fold change (Tubastatin A)	log2 fold change [8]	log2 fold change (defactinib)	log2 fold change (rucaparib)	log2 fold change [9]	log2 fold change (encorafenib)	log2 fold change [10]
MKNK1 (UniProt Q9BUB5)	-0.148	-0.183	-0.025	0.018	-0.023	-0.101	0.009	0.036	-0.095	-0.006	0.049	-0.088	-0.06	0.037	0.038	-0.102	0.099	0.051	0.018	-0.053
MRPS2 (UniProt Q9Y399)	-0.048	0.037	0.053	0.02	-0.01	-0.045	0.031	-0.003	0.016	0.044	-0.243	-0.145	0.005	0.036	-0.021	0.034	0.104	0.035	0.084	-0.088
MRPL47 (UniProt Q9HD33)	0.094	-0.038	0.044	0.061	-0.021	0.235	-0.036	-0.027	0.071	-0.325	-0.168	-0.024	0.113	0.081	-0.028	0.151	-0.122	0.17	0.063	-0.022
NELFA (UniProt Q9H3P2)	-0.4	-0.868 (active)	0.341	0.053	-0.105	-0.139	0.16	0.048	-0.051	0.006	0.004	-0.023	-0.193	0.216	0.078	-0.094	0.261	-0.014	-0.039	-0.213
NCAPG (UniProt Q9BPX3)	-0.105	-0.506 (active)	0.059	0.023	-0.002	0.003	0.04	0.066	0.004	0.092	-0.077	-0.122	-0.053	0.026	0.106	-0.067	0.078	-0.004	0.093	-0.039
NGLY1 (UniProt Q96IV0)	-0.07	-0.367 (active)	0.04	-0.071	-0.045	-0.03	0.055	0.01	0.044	-0.116	-0.04	-0.135	-0.002	-0.04	0.01	-0.026	0.161	0.05	0.159	-0.064
NNMT (UniProt P40261)	0.003	-0.197	0.023	0.039	0.017	-0.068	-0.042	0.007	-0.025	-0.152	-0.041	0.01	-0.087	-0.081	0.016	0.004	-0.078	0.021	-0.021	0.038
NFATC2 (UniProt Q13469)	-0.098	-0.281	0.19	-0.001	0.045	-0.197	0.065	0.191	0.039	-0.102	-0.128	-0.166	-0.199	0.118	0.007	-0.14	-0.047	-0.382 (active)	0.101	0.071
